# Marburg entry = inhibitors of Marburg virus binding or entry into cells; Marburg virus pseudotype entry/binding inhibition, cell-based; Potency, µM (series often up to 49.2 µM), without a hit: at the top dose activity change, negative = inhibition, hits mostly inhibitors; 18,000 compounds, 6.5% hits
# Lassa entry = Lassa virus entry inhibition. Lassa virus pseudotyped entry inhibition, cell-based qHTS. Potency, µM (top dose mostly 49.2 µM), without a hit: top-dose activity change, negative = inhibition, usual class: inhibitors. 18,000 compounds, 4.1% hits
# An asterisk follows results filed as active; u = inconclusive; x = not tested or not shown; + = active, no number; ! = not confirmed by another sample; [ ] = remark or other dose. Hits are enriched below; roughly 8.6% of the tested compounds scored in any of these assays. Calls follow the shape of the full dose curve; tested in HEK293 cells. % is scaled to controls: 0 for no effect and ±100 for the full control effect; potency is read from the fitted curve at half-maximal effect.
SMILES,Marburg entry,Lassa entry
FC(F)(F)c1ccccc1-c1ccc2ncnc(NC3CCNCC3)c2c1,11µM*,-19%
CCCNCC(O)COc1ccccc1C(=O)CCc1ccccc1 (stereo not drawn),7.1µM*,u
COc1cccc([C@@H]2Oc3ccc(OC)cc3C(=O)[C@H]2OC(=O)NCCOc2ccccc2)c1,-10%,-4%
CN(C)c1nc(NC2CCC(NC(=O)c3ccc(F)c(F)c3)CC2)nc2ccccc12 (stereo not drawn),2.8µM*,16µM*
N[C@@H](Cc1ccc(O)c(O)c1)C(=O)O,7.9µM*!,u
CN(C)Cc1ccccc1-c1cncnc1NCc1ccccc1,-25%,-5%
C=C1C(=O)[C@]23[C@H](O)[C@H]1CC[C@H]2[C@@]12COC3(O)[C@H](O)[C@@H]1C(C)(C)CC[C@@H]2O,18µM*,u
COc1cccc(CN2CCC3(CC2)c2ccccc2[C@@H](NC(=O)c2ccccc2)[C@@H]3O)c1O,u,-16%
COc1cccc(-c2c[nH]c3c(NN=Cc4ccncc4)ncnc23)c1,u,-65%
NCC(=O)N[C@@H](CCCN=C(N)N)C(=O)NCC(=O)N[C@@H](CC(=O)O)C(=O)N[C@@H](CO)C(=O)O,10%,2%
CC(C)C[C@H]1C(=O)N2CCC[C@@H]2[C@]2(O)O[C@](NC(=O)[C@H]3C=C4c5cccc6[nH]c(Br)c(c56)C[C@H]4N(C)C3)(C(C)C)C(=O)N12,5%[17.8 µM],-6%[17.8 µM]
Cc1cc(Cl)ccc1OCC(=O)N1CCOc2ccc(CN3C[C@@H](C)O[C@@H](C)C3)cc2C1,11%,-11%
CC(=O)OC1CC2C(C)(C)C(O)CC[C@@]2(C)C2CC[C@@]3(C)C(c4ccoc4)OC(=O)C4O[C@@]43[C@]12C (stereo partly drawn),13µM*,u
COC(=O)CC=C[C@H](C)[C@@H](OCc1ccccc1Br)C(C)C,14%[8.59 µM],x
Cc1ccc2c(c1)CN(CCNC(=O)c1n[nH]c3c1CCCC3)CC(C)O2 (stereo not drawn),-15%,2%
COc1cccc2c1[C@@H]1CN(CCCCn3c(=O)[nH]c4c(sc5ncc(-c6ccccc6)nc54)c3=O)C[C@@H]1CO2,10µM*,-4%
CN(C)C(=O)C(CCN1CCC(O)(c2ccc(Cl)cc2)CC1)(c1ccccc1)c1ccccc1,6.3µM*,25µM*!
N[C@@H](Cc1cc(I)c(Oc2ccc(O)cc2)c(I)c1)C(=O)O,32%,-7%
COc1c(C(N)=O)cc(-c2ccc(Cl)cc2)cc1-c1ccc(S(N)(=O)=O)cc1,-50%,u
CCN1CCCC1CNC(=O)c1cnn(-c2nccc(-c3ccccc3OC)n2)c1-c1ccco1 (stereo not drawn),u,-4%
COc1ccc2c(c1)N(C[C@H](C)CN(C)C)c1ccccc1S2,u,-26%[17.8 µM]
CCN(CC)CCCN=C1NC(c2cccc(F)c2)C(C(=O)OC)=C(C)N1Cc1ccccc1 (stereo not drawn),u,-26%[8.59 µM]
CCOC(=O)CN1C(=O)C2(CC(C)=C[C@@H](C)O2)c2c(Br)cccc21 (stereo partly drawn),3%[8.59 µM],32%[8.59 µM]
CNCC/C=C/c1cccnc1,-4%,-23%
CN(C)Cc1ccccc1-c1nc(N2CCOCC2)c2ccccc2n1,18µM*,-11%
SMILES,Marburg entry,Lassa entry
CC1CC[C@@]2(OC1)OC1CC3C4CC[C@H]5CC(O)CC[C@@]5(C)C4CC[C@]3(C)C1C2C (stereo partly drawn),-3%,-8%
O=C(N[C@H]1CCCc2ccccc21)O[C@@H]1C(=O)c2cc(Br)ccc2O[C@H]1c1ccc2c(c1)OCO2,22%,-6%
O=C1C2CC=CCC2C(=O)N1SC(Cl)(Cl)Cl (stereo not drawn),u,10µM*
CC(C)CON=C1C[C@@H](O)[C@@H](O)[C@@H]2[C@H]3C(=O)N(c4ccc(F)cc4F)C(=O)[C@@H]3CC[C@@H]12,-13%[8.59 µM],5%[8.59 µM]
CO[C@@H]1[C@@H](O[C@@H]2O[C@H](C)[C@@H](O[C@H]3C[C@@](C)(O)[C@@H](O)[C@H](C)O3)[C@H](N(C)C)[C@H]2O)[C@@H](CC=O)C[C@@H](C)[C@@H](O[C@@H]2CC[C@H](N(C)C)[C@@H](C)O2)/C=C/C=C/C[C@@H](C)OC(=O)C[C@H]1O,u,10%[17.8 µM]
O=C1NC(=O)C(Cc2ccccc2)(C2CCN(Cc3cccn3-c3cccnc3)CC2)N1 (stereo not drawn),u,-3%
CNc1ncnc2c1ncn2[C@@H]1O[C@H](CO)[C@@H](O)[C@@H]1O,7%[17.8 µM],-13%[17.8 µM]
CCOC(=O)C1=C(C)NC(C)=C(C(=O)OC)[C@H]1c1cccc([N+](=O)[O-])c1,u,-6%
COc1ccc(/C=C/c2cc(OC)cc(=O)o2)cc1,1.8µM*,8.9µM*
Cc1cc(C)cc(C(=O)OC2C[C@H]3CC[C@@H](C2)N3C)c1 (stereo partly drawn),11µM*,u
NC(=O)c1sc(-n2cnc3ccccc32)cc1OCc1ccccc1Br,16µM*,x
COc1ccc(/C=C/C(=O)c2cc(O)ccc2O)cc1,-20%,0.89µM*
CC(=O)Oc1cccc(O)c1,-11%,-3%
COC(=O)C1=C(C(=O)OC)[C@@H]2N(C)c3ccccc3[C@@]23CCC(=O)N(Cc2ccc(OC)cc2)C3=N1,-9%[8.59 µM],1%[8.59 µM]
C=CCN(C)CCCCCCOc1ccc(C(=O)c2ccc(Br)cc2)c(F)c1,4µM*,u
Fc1ccc(C(OCCN2CCN(C/C=C/c3ccccc3)CC2)c2ccc(F)cc2)cc1,8.9µM*,16µM*
O=C(Nc1ccc(C(=O)Nc2ccc(C(=O)Nc3ccc(S(=O)(=O)O)c4cc(S(=O)(=O)O)cc(S(=O)(=O)O)c34)cc2)cc1)Nc1ccc(C(=O)Nc2ccc(C(=O)Nc3ccc(S(=O)(=O)O)c4cc(S(=O)(=O)O)cc(S(=O)(=O)O)c34)cc2)cc1,4µM*,5%
CC1=CC2C(CC1=O)C(C)=CCC2C(C)C (stereo not drawn),1%,4%
CCCC=Cc1ccc(CN2C(CC(C)C)C(=O)N(Cc3cn(CCC4OCCO4)nn3)CCS2(=O)=O)cc1 (stereo not drawn),u,3%
COc1cc2nc(N3CCN(C(=O)C4COc5ccccc5O4)CC3)nc(N)c2cc1OC (stereo not drawn),u,-3%[17.8 µM]
COc1ccc(-c2nc(-c3ccccc3)oc2NC2CCCCC2)cc1,31%[8.59 µM],12%[8.59 µM]
COC1C=CC23c4cc5c(cc4CN(CC2O)C3C1)OCO5 (stereo not drawn),2.2µM*,7.1µM*
COC1=CC23CCCN2CCc2cc4c(cc2C3C1O)OCO4 (stereo not drawn),3%,-5%
Cc1ccc(C)c(CN2CCc3nnc(CNC(=O)c4cc(C)oc4C)n3CC2)c1,+,-4%
COc1ccc(C2=NC(c3ccc(Cl)cc3)C(c3ccc(Cl)cc3)N2C(=O)N2CCNC(=O)C2)c(OC(C)C)c1 (stereo not drawn),u,-26%
COc1ccc2c3c([nH]c2c1)C(C)=NCC3,u,-7%
OC[C@]1(O)OC[C@@H](O)[C@H](O)[C@@H]1O,-5%,-14%
CC(C)[C@H](O)CC[C@@H](C)C1CC[C@H]2C3CC=C4C[C@@H](O)CC[C@]4(C)C3CC[C@]12C (stereo partly drawn),-1%,-1%

# High-throughput results deposited in PubChem BioAssay by National Center for Advancing Translational Sciences (NCATS).
